Shown is part of a subset that was picked to be rich in hits.
VACV E9 pol inh: vaccinia E9 polymerase processive synthesis inhibitors, primary screen, biochemical, absorbance. Vaccinia virus DNA polymerase (E9) processive complex. normalized absorbance, % (concentration not given with the values). hit rate 0.94% among 46,000. in vitro processive DNA synthesis, absorbance read-out; active compounds read low; in the data active = normalized absorbance mostly below about 85%, no sharp cut-off; inactive = mostly above about 86%
* hit, by the source's call.

SMILES	VACV E9 pol inh
Cn1c(C(=O)Nc2cnc3ccccc3c2)cc2c(=O)n(C)c3ccccc3c21	108
O=C(c1cn(-c2ccc(F)cc2F)c(=O)c2ccccc12)N1CCN(c2ccccc2)CC1	100
Cc1ccc2[nH]c(=O)c(CN3CCOCC3)c(-c3ccccc3)c2c1	67*
COc1ccccc1C(=O)NCCSc1c[nH]c2ccccc12	101
Cc1cc(C)nc(N2Cc3ccccc3C2=N)n1	69*
CCOC(=O)CN1C(=O)/C(=C/c2ccccc2)SC1=S	82*
O=C(CN1C(=O)/C(=C/c2ccccc2)SC1=S)OC1CCCCC1	86
O=C1/C(=C/c2cc(Br)cs2)CCC/C1=C\c1cc(Br)cs1	106
O=C(NN1C(=O)CSC1=S)c1ccccc1	100
CCN1CCN(C(=O)NC(C(=O)NC2C(=O)N3C(C(=O)O)=C(CSc4nnnn4C)CSC23)c2ccc(O)cc2)C(=O)C1=O (centres undefined)	102
O=C(O)CCNc1ccccc1C(=O)O	100
N=C1c2ccccc2CN1c1ccc2c(c1)OCCO2	104
Oc1ccc(Cl)cc1	103
CCN1CCN(c2ccc(Nc3ccnc4cc5ccccc5cc34)cc2)CC1	14*
O=C1NC(=S)S/C1=C/c1ccc(-c2cccc(C(F)(F)F)c2)o1	80*
O=c1[nH]c2ccccc2nc1/C=C(\O)c1ccc(Cl)cc1	101
CC(C)OC(=O)c1ccc2[nH]c3c(c2c1)CCCC3	103
Cc1cc(=O)oc2c(CN3CCCCC3)c(O)ccc12	100
Cc1ccc(S(=O)(=O)c2ccc(NN)cc2)cc1	95
CC1CCN(CCCNC(=O)c2ccc(/C=C3\Oc4ccccc4NC3=O)cc2)CC1	70*
O=C(NCc1noc2ccccc12)N1CCc2ccccc21	105
Cc1ccc2oc(-c3ccccc3)c(CN3CCOCC3)c(=O)c2c1	98
O=C(/C=C/c1ccccc1)NCCn1ccc2ccccc21	101
O=C(O)CN1CCC(c2ccccc2)CC1	103
CC(C)N1C(=O)/C(=C\c2cccc3ccccc23)SC1=S	108
SMILES	VACV E9 pol inh
COc1cccc(NC(=O)N2CCN(C3c4ccccc4-c4ccccc43)CC2)c1	94
N#CC(C#N)=C(Nc1ccccc1Cl)SCc1cccc(F)c1	26*
CCOC(=O)c1c(C)n(-c2ccc(OC)cc2)c2ccc(OC)cc12	100
CCSC1=NCCN1S(=O)(=O)c1ccccc1	100
CCOC(=O)C1CCCN(C(=O)CSc2ccc3ccccc3c2)C1 (centres undefined)	94
O=C(O)c1ccc2c(c1)NC(=O)C(CSCc1ccccc1Cl)N2 (centres undefined)	39*
C/C(Nc1ccc(OC(F)(F)F)cc1)=C1/CCOC1=O	118
Cc1cccc2c1-c1sc(C(=O)NCCN3CCCCC3C)cc1CO2 (centres undefined)	91
O=S1(=O)CCC(N=Cc2ccc(-c3cccc(C(F)(F)F)c3)o2)C1 (centres undefined)	98
O=C1/C(=C\c2cccs2)SC(=S)N1CC(=O)N(Cc1ccccc1)c1ccccc1	99
Cc1cccc2nc(CSC(=S)NCC3CCCO3)cn12 (centres undefined)	110
CC(=NCc1nnc(C)s1)c1cc2c(=O)n(C)c3ccccc3c2oc1=O	97
C/C=C(/C(=O)O)c1ccccc1OC	99
CN(C)CCOC(=O)c1ccc2[nH]c3c(c2c1)CSCC3	58*
CC1(C)CC(=O)C(C(=S)Nc2ccccc2)C(=O)C1	100
Cc1ccc(C(=O)c2cccs2)s1	99
Cc1nnc2ccc(NCCC3=CCCCC3)nn12	100
COc1ccc(NC(C)=O)cc1C	101
CCOC(=O)c1ccc(NC(=S)NCCOC23CC4CC(CC(C4)C2)C3)cc1	87
CCCc1c(C)nn(-c2ncccc2N)c1C	101
Cc1cccc2nc(CSC(=S)NCc3cccnc3)cn12	72*
CCN(CC)c1ccc(N2C(=O)/C(=C/c3ccccc3)SC2=S)cc1	101
COc1ccc2c(C)cc(SCC#N)nc2c1	84*
O=C(CCCn1nc(-c2ccccc2)c2cc(Cl)ccc21)Nc1ccc(F)cc1	97
N#CC(C#N)=C(N)/C(C#N)=C/c1ccc(-c2cccc(C(=O)O)c2)o1	99
SMILES	VACV E9 pol inh
Cc1nc2c(C)cccn2c1C(Nc1ccc(F)cc1)c1ccccc1 (centres undefined)	100
O=C(O)/C=C/c1ccc(Br)o1	72*
CC(NC(=O)COc1ncnc2ccccc12)C1CC2CCC1C2 (centres undefined)	101
CCOC(=O)N1CCN(C(=O)c2ccc3c(c2)sc2nc(-c4ccc(OC)cc4)cn23)CC1	99
COc1cc(N=Cc2c(O)[nH]c(=O)[nH]c2=O)cc(OC)c1OC	100
Cc1ccc2[nH]c(-c3ccccc3)c(CN3CCCC3)c(=O)c2c1	100
CC1CC[C@@]2(NC1)OC1CC3C4CC=C5CC(O)CCC5(C)C4CCC3(C)C1[C@@H]2C (some centres undefined)	99
COc1ccccc1NC(=O)CCN1C(=O)c2ccccc2Sc2ncccc21	94
CCN(CC)c1cc(-c2cccs2)nc(SCC(=O)c2cccs2)c1C#N	100
COc1ccc(NC(c2ccccn2)c2c(C)[nH]c3ccccc23)c(OC)c1 (centres undefined)	101
CC(=O)Nc1ccc(-n2c(C)ccc2C)c(C(=O)O)c1	49*
CCC1CCCCN1C(=O)COC(=O)CSc1cc(C)ccc1C (centres undefined)	106
O=C(O)c1ccccc1NS(=O)(=O)/C=C/c1ccccc1	95
CC(=O)n1c2ccccc2c2ccccc21	67*
